# From PubChem BioAssay
# Shown are actives, neighbours in structure and some others; about 12% of the full set was active somewhere.
# NS1 inh – influenza NS1 inhibition; Potency, µM (doses to about 46.1 µM), for the others: top-dose activity, positive = more growth; actives 0.4% (n = 270,000); AID 2326; calls by dose curve; note: actives are rising curves; nearly all actives have a fitted effect of over 50% in size
#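 OD600 was taken as the measure of yeast growth restored by compound in an NS1-expressing S. cerevisiae strain. Cells had been washed out of glucose medium and diluted 1:100 into galactose -URA medium, pH 6.0.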
# SARS PLP yeast – SARS-CoV PLP inhibition in yeast; S. cerevisiae expressing SARS-CoV PLpro, growth rescue; Potency, µM (doses to about 32.9 µM), for the others: at the highest dose activity, positive = growth rescue, most hits filed as activators; actives 0.19% (n = 330,000); calls by dose curve; note: 0% is about no effect; nearly all actives have a fitted effect of over 55% in size
# Pf growth 48h – inhibits P. falciparum growth in the first generation, 48 h | P. falciparum luciferase growth in erythrocytes, 48 h | Potency, µM (titrated, usually from 28.7 µM), without a hit: top-dose activity change, negative = inhibition, actives largely listed as inhibitors | actives 5.9% (n = 310,000) | AID 504832; note: % is set by controls: 0 for no effect and ±100 for the full control effect
#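 Growth was read as firefly luciferase luminescence after a 48 h, 37 C, 5% CO2 exposure of compounds to reporter-bearing P. falciparum cultures (0.1% parasitemia, 2% hematocrit final) in Albumax-supplemented RPMI 1640.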
# HCV inh – HCV inhibition. Huh7.5.1 HCVcc-Cre infection, luciferase reporter, 44 h. actives 3.4% (n = 340,000). Potency, µM (top dose mostly 41.8 µM), for inactives: at the highest dose activity change, negative = inhibition, actives largely listed as inhibitors; note: % is set by controls: 0 for no effect and ±100 for the full control effect
#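 Cells (1,000/well) were plated 4 h before compound, then infected with HCVcc-Cre virus (~0.5 moi). After 44 h further culture, infection was read as luciferase luminescence following a 15 min substrate incubation at room temperature.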
# AMA1 RON2 block – inhibitors of Plasmodium falciparum AMA1-RON2 interaction. Potency, µM (top dose mostly 58.2 µM), for the others: top-dose activity change, negative = inhibition, hits mostly inhibitors. AlphaScreen AMA1-biotinylated RON2 peptide binding. actives 0.2% (n = 360,000). AID 720542;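 note: 0% = vehicle wells and -100% = peptide control; nearly all actives have a fitted effect of over 45% in size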
#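 AMA1 (3D7) with his tag at 25 nM final met compounds first, then biotinylated RON2 peptide at 25 nM; detection used donor plus acceptor beads, 10 µg/mL apiece, read by AlphaScreen after 30 min at room temperature.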
# Pf growth 96h – inhibits malaria parasite growth, 96 h; P. falciparum luciferase reporter growth, 96 h; Potency, µM (titrated, usually from 28.7 µM), inactives show at the top dose activity change, negative = inhibition, actives largely listed as inhibitors; actives 6.9% (n = 320,000); note: % is set by controls: 0 for no effect and ±100 for the full control effect
#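 Erythrocytes infected with luciferase-expressing P. falciparum were dispensed at 2% hematocrit and 0.05% parasitemia (final), then incubated with compounds 96 hours at 37 C in 5% CO2. Luminescence after detection reagent addition reported growth.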
# An asterisk follows results filed as active; i = inactive; ? = inconclusive; nt = no result shown; [ ] = another dose, or the depositor's remark. Unless noted, calls come from the whole dose curve; as a rule, active = well fitted curve in the direction sought with a large enough effect; inconclusive = small, poorly fitted or top-dose-only effect, or another doubt; inactive = no such curve, though single readings can be large; an effect the other way counts as inactive or inconclusive. Potency is the fitted concentration of half-maximal effect.
SMILES,NS1 inh,SARS PLP yeast,Pf growth 48h,HCV inh,AMA1 RON2 block,Pf growth 96h
O=C(c1cc2cc(Br)ccc2[nH]1)N1CCc2ccccc21,-2%,1%,?,11%,-2%,1.5µM*
CCN(CC)CCCn1c2c(c(SCC(=O)Nc3nc4ccccc4s3)nc1=O)CCC2,nt,6%,?,?,0%,13µM*
C=C(C)COc1ccc(-c2n[nH]c(C)c2-c2ccc(OC)c(OC)c2)c(O)c1,-31%,-3%,?,13µM*,96%,?
Cc1ccc(-n2nnnc2-c2cnc(-c3cccnc3)nc2C(F)(F)F)cc1,-61%,8%,nt,10µM*,-1%,?
CSc1nc(SCC(=O)NCc2ccco2)c2c3c(sc2n1)CN(C)CC3,26%,nt,nt,10%,15%,nt
COc1cccc(OCC(O)CN2CCC(CN3C(=O)c4cccc5cccc(c45)C3=O)CC2)c1 (stereo not drawn),nt,2%,?,?,?,?
CCN1C(=O)[C@@H]2[C@@H](c3ccc(-c4ccc(C(C)=O)cc4)c(OC)c3)N3CCCC[C@@]3(C(=O)OC)[C@@H]2C1=O,nt,-7%,2.9µM*,-2%,-3%,9.3µM*
Cc1cc(=O)oc2cc(OCC(=O)NC3CCCCC3)ccc12,-2%,1%,39%,-12%,-2%,73%
C[C@H]1[C@H](C)CC[C@]2(C(=O)O)CC[C@]3(C)C(=CC[C@@H]4[C@@]5(C)CC[C@H](O)C(C)(C)[C@@H]5CC[C@]43C)[C@H]12,0%,1%,4%,0.32µM*,6%,37%
CC(C)CN(C)c1nc(N)c(C(=O)N=C(N)N)nc1Cl,-12%,nt,nt,nt,nt,nt
Cc1ccccc1N=CC=C1OC(C)(C)C(C)(C)O1,21%,9%,8.3µM*,5%,8%,36%
CCCCN(C(=O)CSc1cc(C)c2ccc(OC)cc2n1)c1c(N)n(Cc2ccccc2)c(=O)[nH]c1=O,?,-4%,-16%,?,83%,12µM*
Cc1ccc(S(=O)(=O)N(C)c2ccc(C(=O)N(C)Cc3nc4ccccc4c(=O)[nH]3)cc2)cc1,nt,-2%,12µM*,-17%,-8%,5.9µM*
CCN1C(=O)[C@H]2[C@@H](c3ccc(-c4ccc(F)cc4)c(OC)c3)N3CCCC[C@@]3(C(=O)OC)[C@H]2C1=O,nt,-1%,nt,?,-8%,nt
COc1cc2cc(-c3ccc(OC)c(OC)c3C)nc(N)c2cc1OC,nt,nt,nt,18µM*,-3%,nt
Nc1nc(Cl)cc(N2CCCC2)n1,-1%,0%,0%,21%,15%,7.4µM*
CN(C)c1ccc(C(=C2C=CC(=[N+](C)C)C=C2)c2ccccc2)cc1,-36%,nt,7.6µM*,nt,nt,3.8µM*
O=C(CCNC(=O)c1ccc(Br)cc1)Nc1ccc(S(=O)(=O)N2CCCCC2)cc1,nt,-6%,17%,9%,-1%,?
Cc1ccc(C)c(OCCC(=O)Nc2cccc(S(=O)(=O)N3CCCCC3)c2)c1,nt,5%,12µM*,?,-1%[11.6 µM],?
Cc1cc(C)cc(N(CCC#N)C(=O)COC(=O)c2ccccc2SCC(=O)N2CCCC2)c1,-9%,1%,?,0%,5%,12µM*
Nc1c(C(=O)c2ccccc2)sc(Nc2ccccc2)c1S(=O)(=O)c1ccccc1,19%,1%,?,14µM*,-26%,?
Cc1cc(C)cc(NC(=O)COC(=O)Cn2cnc3c2c(=O)n(C)c(=O)n3C)c1,nt,6%,-6%,-4%,-16%,-1%
C=C[C@H](CC(C)C)N(Cc1ccccc1)S(=O)(=O)N(Cc1ccc(OC)cc1)[C@H](C=C)CC(C)C,nt,3%,5.2µM*,-5%[8.37 µM],-1%,?
COC(=O)c1ccccc1NC(=O)CN1C(=O)c2ccccc2C1=O,nt,nt,nt,13%,-6%,nt
CCCc1[nH]nc2c1C1(CCN(C(=O)OCc3ccccc3)CC1)C(C#N)=C(N)O2,-6%,8%,?,11%,7%,28%
SMILES,NS1 inh,SARS PLP yeast,Pf growth 48h,HCV inh,AMA1 RON2 block,Pf growth 96h
CCOC(=O)C1CCN(C(=O)c2ccccc2NS(=O)(=O)c2ccccc2)CC1,19%,4%,22%,22%,5%,-60%
O=C(NCC1CCCO1)c1cc(-c2ccc(F)cc2)no1 (stereo not drawn),-13%,2%,92%,5%,11%,?
COc1ccc(O)c(C(=O)C2c3ccccc3C(=O)N2c2ccc(C)cc2)c1 (stereo not drawn),10%,-4%,?,18%,-7%,1.5µM*
Cc1noc(C)c1COc1ccccc1C(=O)NCCOc1ccccc1,nt,0%,?,-1%,0%,?
CC(/C=C1\SC(=S)N(c2ccc(C(=O)O)cc2)C1=O)=C\c1ccccc1,-2%,-1%,4.7µM*,23%,-2%,?
Oc1c(C(Nc2nc3ccccc3s2)c2ccco2)ccc2cccnc12 (stereo not drawn),-179%,-4%,0.1µM*,2.5µM*,-24%,?
O=C(Nc1ccc2c(c1)OCCO2)c1ccc(Cl)c(S(=O)(=O)N2CCOCC2)c1,-19%,-1%,2.6µM*,nt,2%,4%[5.75 µM]
CCOc1ccc(S(=O)(=O)N(CC(=O)N/N=C/c2cccs2)c2ccc(C)cc2)cc1,-8%,1%,13µM*,?,19%,?
Cc1ccc(CNC(=O)N2CCN(S(=O)(=O)c3ccccc3)CC2)cc1,3%,0%,27%,-5%,1%,14%
COC(CNc1nc(SC)nc2sc3c(c12)CCN(C)C3)OC,1%,0%,?,-20%,-15%,5.2µM*
O=C(CSc1ccc([N+](=O)[O-])cn1)Nc1ccccc1N1CCOCC1,-8%,-7%,?,4%,0%,4%
CN(C)c1ccc(N=C/C=C2\N(C)c3ccccc3C2(C)C)cc1,-6%,-11%,?,?,?,?
CCN(Cc1ccccc1)c1ccccc1,nt,nt,nt,10%,5%,nt
COc1ccc2oc(C(=O)NCCC(C)C)c(C)c2c1,nt,-5%,i,-8%,4%,178%
S=c1[nH]nc(-c2ccncc2)n1/N=C/c1cn(-c2ccccc2)nc1-c1ccc(Cl)cc1,?,-1%,?,1%,57%,?
Cc1ccc(C2c3[nH]c4ccccc4c3C[C@H]3C(=O)N(c4ccccc4C(=O)N4CCC(C(=O)O)CC4)C(=O)N23)cc1 (stereo partly drawn),3%,-5%,12µM*,11%,-2%,5.9µM*
